Measured values reported in PubChem BioAssay (Tox21).
Records with an inconclusive call do not appear. Calls of active or inactive are those of the source. Unless noted, calls come from the whole dose curve; as a rule, active = well fitted curve in the direction sought with a large enough effect in the repeat runs; inconclusive = weak or mixed curves; inactive = no such curve, though single readings can be large; an effect the other way counts as inactive or inconclusive.

Columns and labels:
[1] = qHTS assay to identify small molecule that activate the aryl hydrocarbon receptor (AhR) signaling pathway - cell viability counter screen (AID 743086);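 note: HepG2 liver cells carrying the AhR DRE luciferase reporter; series mostly up to about 70 µM; nearly all actives have a fitted effect of over 45% in size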
Procedure, shortened: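 Cytotoxicity counter screen: CellTiter-Fluor signal (30 min, 37 C) in 4000 HepG2 cells/well carrying the DRE-luciferase reporter, following 24 h compound exposure at 37 C.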

[2] = qHTS assay for small molecule agonists of the antioxidant response element (ARE) signaling pathway - cell viability counter screen (AID 743203; calls by dose curve; note: nearly all actives have a fitted effect of over 55% in size)
Procedure, shortened: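 Measured in the same wells as the beta-lactamase ARE reporter, this read-out is CellTiter-Glo luminescence from HepG2 ARE-bla cells given compounds for 16 hrs.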

[3] = qHTS assay for small molecule activators of the heat shock response signaling pathway - cell viability counter screen (AID 743209); note: nearly all actives have a fitted effect of over 50% in size
Procedure, shortened: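 Same-well multiplex: after 2.5 h room-temperature incubation with LiveBLAzer B/G substrate and fluorescence reading, CellTiter-Glo reagent was added to HSE-bla HeLa cells that had received compound for 5 h at 37 C; luminescence read after 30 min.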

[4] = qHTS assay for small molecule activators of the heat shock response signaling pathway (AID 743210; active = well fitted activation curve with a large enough effect in the signal ratio in the repeat runs, with a control signal flat, not every such curve was filed as active; the % refers to the signal ratio; note: series mostly up to about 63 µM)
Procedure, shortened: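 Compound exposure lasted 5 h at 37 C in HeLa cells carrying a heat-shock-element-driven beta-lactamase reporter. Read-out: fluorescence intensity after 2.5 h room-temperature loading with LiveBLAzer B/G FRET substrate.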

[5] = qHTS assay to identify small molecule agonists of the peroxisome proliferator-activated receptor delta (PPARd) signaling pathway - cell viability counter screen (AID 743211); note: nearly all actives have a fitted effect of over 55% in size
Procedure, shortened: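 qHTS cell viability: PPARd-bla HEK293H; 17 h cpd, 37C; CellTiter-Glo, luminescence at 30 min RT.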

[6] = qHTS assay to identify small molecule antagonists of the peroxisome proliferator-activated receptor delta (PPARd) signaling pathway - cell viability counter screen (AID 743213); note: nearly all actives have a fitted effect of over 50% in size
Procedure, shortened: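 In this counter screen, HEK293H cells carrying a UAS-beta-lactamase reporter are co-treated with test compounds and 300 nM L165041 (final) for 17 h at 37 C; cell viability is quantified by CellTiter-Glo luminescence.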

[7] = biological target: Bile acid receptor (Homo sapiens) (UniProt Q96RI1); assay: qHTS assay to identify small molecule antagonists of the farnesoid-X-receptor (FXR) signaling pathway (AID 743217; active = well fitted inhibition curve with a large enough effect in the signal ratio in the repeat runs, not every such curve was filed as active; the % refers to the signal ratio)
Procedure, shortened: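 FRET fluorescence after 2 h room-temperature LiveBLAzer loading gives the readout. Prior step: FXR-bla HEK 293T cells, seeded and incubated 5 h, received test compounds plus 50 uM final CDCA for 16 h at 37 °C.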

[8] = qHTS assay to identify small molecule antagonists of the farnesoid-X-receptor (FXR) signaling pathway - cell viability counter screen (AID 743221; active = well fitted cell-killing curve with a large enough effect in the repeat runs, not every such curve was filed as active; note: nearly all actives have a fitted effect of over 50% in size)
Procedure, shortened: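 After a 5 h settling period, FXR-bla HEK 293T cells receive compound and chenodeoxycholic acid (50 uM final) and incubate 16 h at 37 C; CellTiter-Glo luminescence, read after 30 min at room temperature, reports cell viability.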

[9] = biological target: Vitamin D3 receptor (Homo sapiens) (UniProt P11473); assay: qHTS assay to identify small molecule agonists of the vitamin D receptor (VDR) signaling pathway (AID 743222; calls by dose curve)
Procedure, shortened: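 Following 4 h attachment at 37C, VDR-bla cells (2,000 per well) received DMSO-dissolved compounds or controls. After 16 h incubation, LiveBLAzer B/G FRET substrate was added and fluorescence read 2 h later at room temperature.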

[10] = biological target: Vitamin D3 receptor (Homo sapiens) (UniProt P11473); assay: qHTS assay to identify small molecule antagonists of the vitamin D receptor (VDR) signaling pathway (AID 743223; active = well fitted inhibition curve with a large enough effect in the signal ratio in the repeat runs, not every such curve was filed as active; the % refers to the signal ratio)
Procedure, shortened: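 Reporter line VDR-bla; stimulus 1alpha,25-(OH)2 vitamin D3, 3 nM final; compound co-addition, 16 h 37C/5% CO2; LiveBLAzer B/G substrate 2 h RT; fluorescence intensity.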

[11] = qHTS assay to identify small molecule agonists of the vitamin D receptor (VDR) signaling pathway - cell viability counter screen (AID 743224); note: nearly all actives have a fitted effect of over 50% in size; note: potency is the fitted concentration of half-maximal effect
Procedure, shortened: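 In parallel with the bla FRET readout, cytotoxicity toward VDR-bla cells after 16 h compound exposure was assessed by CellTiter-Glo, with luminescence recorded after a 30 min room-temperature incubation.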

[12] = biological target: Peroxisome proliferator-activated receptor gamma (Homo sapiens) (UniProt P37231); assay: qHTS assay to identify small molecule agonists of the peroxisome proliferator-activated receptor gamma (PPARg) signaling pathway (AID 743094; active = well fitted activation curve with a large enough effect in the signal ratio in the repeat runs, not every such curve was filed as active; the % refers to the signal ratio)
Procedure, shortened: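 Cell-based bla reporter, HEK293H background, PPARg-driven UAS. Pre-incubation 5 h, 37C, 5% CO2. Compound 17 h, 37C. Substrate 1 h RT; fluorescence.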

[13] = qHTS assay to identify small molecule antagonists of the peroxisome proliferator-activated receptor gamma (PPARg) signaling pathway - cell viability counter screen (AID 743194); note: nearly all actives have a fitted effect of over 55% in size
Procedure, shortened: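 Viability was measured as CellTiter-Glo luminescence in GeneBLAzer PPARg UAS-bla HEK293H cells. These cells had been exposed 17 h at 37 C to compounds together with rosiglitazone at 50 nM final, with the beta-lactamase readout taken in the same wells.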

[14] = biological target: Peroxisome proliferator-activated receptor delta (Homo sapiens) (UniProt Q03181); assay: qHTS assay to identify small molecule agonists of the peroxisome proliferator-activated receptor delta (PPARd) signaling pathway (AID 743212; calls by dose curve;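 note: HEK293H cells with PPARd UAS beta-lactamase reporter GeneBLAzer system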)
Procedure, shortened: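 Beta-lactamase reporter readout: a ratiometric FRET signal from the LiveBLAzer substrate after 2 h at room temperature. Compound exposure at 37 °C in PPARδ-bla HEK293H cells driven by an upstream activator sequence.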

[15] = biological target: Peroxisome proliferator-activated receptor gamma (Homo sapiens) (UniProt P37231); assay: qHTS assay to identify small molecule antagonists of the peroxisome proliferator-activated receptor gamma (PPARg) signaling pathway (AID 743191; calls by dose curve; note: series mostly up to about 63 µM; nearly all actives have a fitted effect of over 30% in size)
Procedure, shortened: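 Beta-lactamase reporter under UAS control in HEK293H PPARg-bla cells; compound treatment 17 h at 37C. Read-out: fluorescence intensity after 1 h room-temperature incubation with LiveBLAzer B/G FRET substrate.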

[16] = qHTS assay for small molecule agonists of the antioxidant response element (ARE) signaling pathway (AID 743202; active = well fitted activation curve with a large enough effect in the signal ratio in the repeat runs, not every such curve was filed as active; the % refers to the signal ratio; note: potency is the fitted concentration of half-maximal effect)
Procedure, shortened: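 After 16 hours of compound treatment at 37 C, HepG2 cells with a stably integrated ARE-driven beta-lactamase reporter were loaded 2 hours at room temperature with LiveBLAzer B/G FRET substrate and fluorescence intensity measured.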

[17] = qHTS assay to identify small molecule agonists of the farnesoid-X-receptor (FXR) signaling pathway - cell viability counter screen (AID 743218); note: nearly all actives have a fitted effect of over 45% in size
Procedure, shortened: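 Readout: CellTiter-Glo luminescence, 30 min RT, multiplexed after the FXR-bla FRET reading. HEK 293T FXR-UAS-bla cells received compound 5 h post-plating and were incubated 16 h at 37 C.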

[18] = biological target: Bile acid receptor (Homo sapiens) (UniProt Q96RI1); assay: qHTS assay to identify small molecule agonists of the farnesoid-X-receptor (FXR) signaling pathway (AID 743220; active = well fitted activation curve with a large enough effect in the signal ratio in the repeat runs, not every such curve was filed as active; the % refers to the signal ratio)
Procedure, shortened: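 FXR-UAS-bla HEK 293T cells carrying a UAS-driven beta-lactamase reporter were plated for 5 h at 37C/5% CO2, then exposed to DMSO-dissolved Tox21 10K compounds for 16 h at 37C. A LiveBLAzer B/G FRET substrate was loaded for 2 h at room temperature before fluorescence reading.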

[19] = biological target: Peroxisome proliferator-activated receptor delta (Homo sapiens) (UniProt Q03181); assay: qHTS assay to identify small molecule antagonists of the peroxisome proliferator-activated receptor delta (PPARd) signaling pathway (AID 743215; active = well fitted inhibition curve with a large enough effect in the signal ratio in the repeat runs, not every such curve was filed as active; the % refers to the signal ratio;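 note: cells stimulated with agonist L165041 at 300 nM final during compound exposure; series mostly up to about 62 µM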)
Procedure, shortened: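 Fluorescence from cleaved LiveBLAzer B/G FRET substrate (2 h, room temperature) reports PPARd-driven beta-lactamase in HEK293H UAS-bla cells. Cells had been treated 17 h at 37 C with compound plus 300 nM final L165041.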

Measured: Potency

Chain of Vitamin D3 receptor (Homo sapiens) (P11473 whole entry, looked up): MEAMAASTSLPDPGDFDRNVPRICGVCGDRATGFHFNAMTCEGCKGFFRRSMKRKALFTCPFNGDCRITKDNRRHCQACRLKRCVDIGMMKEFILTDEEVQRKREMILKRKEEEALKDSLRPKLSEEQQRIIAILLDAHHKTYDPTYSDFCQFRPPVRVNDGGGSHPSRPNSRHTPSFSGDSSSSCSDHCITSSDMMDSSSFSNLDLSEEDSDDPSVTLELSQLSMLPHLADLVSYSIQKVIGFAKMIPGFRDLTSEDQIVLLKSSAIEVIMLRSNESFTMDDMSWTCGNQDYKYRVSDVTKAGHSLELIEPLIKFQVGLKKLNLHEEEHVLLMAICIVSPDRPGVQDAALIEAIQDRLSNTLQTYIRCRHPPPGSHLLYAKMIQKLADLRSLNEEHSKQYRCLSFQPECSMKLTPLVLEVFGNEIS
Chain of Bile acid receptor (Homo sapiens) (Q96RI1 whole entry, looked up): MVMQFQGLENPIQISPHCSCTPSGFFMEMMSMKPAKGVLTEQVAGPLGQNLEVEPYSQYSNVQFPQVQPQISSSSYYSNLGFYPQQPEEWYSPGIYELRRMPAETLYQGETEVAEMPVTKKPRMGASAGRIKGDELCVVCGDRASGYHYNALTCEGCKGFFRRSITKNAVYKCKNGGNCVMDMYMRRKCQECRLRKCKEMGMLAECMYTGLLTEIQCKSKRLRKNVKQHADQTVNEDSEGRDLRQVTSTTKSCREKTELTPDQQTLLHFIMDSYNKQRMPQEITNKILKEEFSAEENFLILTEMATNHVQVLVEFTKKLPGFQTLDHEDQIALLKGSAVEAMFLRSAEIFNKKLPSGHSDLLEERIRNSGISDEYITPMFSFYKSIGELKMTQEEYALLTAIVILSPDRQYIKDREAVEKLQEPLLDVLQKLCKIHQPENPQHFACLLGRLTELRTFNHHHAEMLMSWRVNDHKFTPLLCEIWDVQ
Chain of Peroxisome proliferator-activated receptor delta (Homo sapiens) (Q03181 whole entry, looked up): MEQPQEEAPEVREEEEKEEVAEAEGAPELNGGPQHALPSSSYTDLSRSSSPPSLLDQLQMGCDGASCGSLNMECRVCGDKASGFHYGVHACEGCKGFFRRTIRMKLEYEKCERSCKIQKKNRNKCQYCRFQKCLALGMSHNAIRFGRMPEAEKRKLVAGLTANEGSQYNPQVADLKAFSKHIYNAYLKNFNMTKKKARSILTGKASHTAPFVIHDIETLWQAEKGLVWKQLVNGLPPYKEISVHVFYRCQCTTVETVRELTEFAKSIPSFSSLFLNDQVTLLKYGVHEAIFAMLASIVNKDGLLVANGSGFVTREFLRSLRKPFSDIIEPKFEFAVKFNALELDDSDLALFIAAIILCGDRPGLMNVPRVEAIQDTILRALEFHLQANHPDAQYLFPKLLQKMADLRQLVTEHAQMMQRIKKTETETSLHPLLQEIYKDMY
Chain of Peroxisome proliferator-activated receptor gamma (Homo sapiens) (P37231 whole entry, looked up): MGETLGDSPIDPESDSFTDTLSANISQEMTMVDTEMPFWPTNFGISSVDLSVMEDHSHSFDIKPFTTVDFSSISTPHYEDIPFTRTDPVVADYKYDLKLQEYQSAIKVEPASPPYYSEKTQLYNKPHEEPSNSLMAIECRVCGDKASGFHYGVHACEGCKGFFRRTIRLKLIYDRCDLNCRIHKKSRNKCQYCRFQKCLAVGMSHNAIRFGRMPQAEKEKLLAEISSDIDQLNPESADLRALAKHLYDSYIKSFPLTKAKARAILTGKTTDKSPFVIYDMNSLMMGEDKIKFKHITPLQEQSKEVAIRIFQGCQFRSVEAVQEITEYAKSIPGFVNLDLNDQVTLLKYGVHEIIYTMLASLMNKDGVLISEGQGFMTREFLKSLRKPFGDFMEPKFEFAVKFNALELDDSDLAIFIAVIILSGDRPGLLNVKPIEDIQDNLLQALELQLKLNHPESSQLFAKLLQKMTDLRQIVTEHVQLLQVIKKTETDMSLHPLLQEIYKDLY

CCCCO
not listed: [12] | [13] | [14] | [15] | [16] | [17] | [18] | [19]
inactive: all other assays above

CN1CCC(N(Cc2cccs2)c2ccccc2)CC1
active: [11] 33.5 µM
inactive: [12] | [13] | [2] | [14]

Nc1ccc([N+](=O)[O-])c(C(F)(F)F)c1
not listed: [1] | [6] | [7] | [9] | [12] | [13] | [19]
inactive: all other assays above

Cc1ccc(C(C)OC(=O)C2(C)CCC(C(=O)O)C2(C)C)cc1 (configuration not stated)
inactive: [13] | [16] | [2] | [3] | [4] | [14] | [17] | [8] | [11]

CN(C)CCOC(c1ccccc1)c1ccc(Br)cc1 (configuration not stated)
inactive: [2] | [3] | [4] | [14] | [7] | [18] | [9]

O=C1[C@H]2CCCC[C@H]2C(=O)N1CCCCN1CCN(c2nsc3ccccc23)CC1
active: [16] 23.7 µM
not listed: [1] | [9] | [10] | [12] | [13] | [15]
inactive: all other assays above
